Measurements published in the supplement of paper PMC8728848.
About 410 targets per protein were measured; listed, in parts, are those with the strongest signals and a random draw of the rest.

B1: CLEC7A (Homo sapiens), Q9BXN2 (protein)
chain: MEYHPDLENLDEDGYTQLHFDSQSNTRIAVVSEKGSCAASPPWRLIAVILGILCLVILVIAVVLGTMAIWRSNSGSNTLENGYFLSRNKENHSQPTQSSLEDSVTPTKAVKTTGVLSSPCPPNWIIYEKSCYLFSMSLNSWDGSKRQCWQLGSNLLKIDSSNELGFIVKQVSSQPDNSFWIGLSRPQTEVPWLWEDGSTFSSNLFQIRTTATQENPSPNCVWIHVSVIYDQLCSVPSYSICEKKFSM
B2: DEC205 (Homo sapiens), O60449 (protein)
chain: MRTGWATPRRPAGLLMLLFWFFDLAEPSGRAANDPFTIVHGNTGKCIKPVYGWIVADDCDETEDKLWKWVSQHRLFHLHSQKCLGLDITKSVNELRMFSCDSSAMLWWKCEHHSLYGAARYRLALKDGHGTAISNASDVWKKGGSEESLCDQPYHEIYTRDGNSYGRPCEFPFLIDGTWHHDCILDEDHSGPWCATTLNYEYDRKWGICLKPENGCEDNWEKNEQFGSCYQFNTQTALSWKEAYVSCQNQGADLLSINSAAELTYLKEKEGIAKIFWIGLNQLYSARGWEWSDHKPLNFLNWDPDRPSAPTIGGSSCARMDAESGLWQSFSCEAQLPYVCRKPLNNTVELTDVWTYSDTRCDAGWLPNNGFCYLLVNESNSWDKAHAKCKAFSSDLISIHSLADVEVVVTKLHNEDIKEEVWIGLKNINIPTLFQWSDGTEVTLTYWDENEPNVPYNKTPNCVSYLGELGQWKVQSCEEKLKYVCKRKGEKLNDASSDKMCPPDEGWKRHGETCYKIYEDEVPFGTNCNLTITSRFEQEYLNDLMKKYDKSLRKYFWTGLRDVDSCGEYNWATVGGRRRAVTFSNWNFLEPASPGGCVAMSTGKSVGKWEVKDCRSFKALSICKKMSGPLGPEEASPKPDDPCPEGWQSFPASLSCYKVFHAERIVRKRNWEEAERFCQALGAHLSSFSHVDEIKEFLHFLTDQFSGQHWLWIGLNKRSPDLQGSWQWSDRTPVSTIIMPNEFQQDYDIRDCAAVKVFHRPWRRGWHFYDDREFIYLRPFACDTKLEWVCQIPKGRTPKTPDWYNPDRAGIHGPPLIIEGSEYWFVADLHLNYEEAVLYCASNHSFLATITSFVGLKAIKNKIANISGDGQKWWIRISEWPIDDHFTYSRYPWHRFPVTFGEECLYMSAKTWLIDLGKPTDCSTKLPFICEKYNVSSLEKYSPDSAAKVQCSEQWIPFQNKCFLKIKPVSLTFSQASDTCHSYGGTLPSVLSQIEQDFITSLLPDMEATLWIGLRWTAYEKINKWTDNRELTYSNFHPLLVSGRLRIPENFFEEESRYHCALILNLQKSPFTGTWNFTSCSERHFVSLCQKYSEVKSRQTLQNASETVKYLNNLYKIIPKTLTWHSAKRECLKSNMQLVSITDPYQQAFLSVQALLHNSSLWIGLFSQDDELNFGWSDGKRLHFSRWAETNGQLEDCVVLDTDGFWKTVDCNDNQPGAICYYSGNETEKEVKPVDSVKCPSPVLNTPWIPFQNCCYNFIITKNRHMATTQDEVHTKCQKLNPKSHILSIRDEKENNFVLEQLLYFNYMASWVMLGITYRNNSLMWFDKTPLSYTHWRAGRPTIKNEKFLAGLSTDGFWDIQTFKVIEEAVYFHQHSILACKIEMVDYKEEHNTTLPQFMPYEDGIYSVIQKKVTWYEALNMCSQSGGHLASVHNQNGQLFLEDIVKRDGFPLWVGLSSHDGSESSFEWSDGSTFDYIPWKGQTSPGNCVLLDPKGTWKHEKCNSVKDGAICYKPTKSKKLSRLTYSSRCPAAKENGSRWIQYKGHCYKSDQALHSFSEAKKLCSKHDHSATIVSIKDEDENKFVSRLMRENNNITMRVWLGLSQHSVDQSWSWLDGSEVTFVKWENKSKSGVGRCSMLIASNETWKKVECEHGFGRVVCKVPLGPDYTAIAIIVATLSILVLMGGLIWFLFQRHRLHLAGFSSVRYAQGVNEDEIMLPSFHD

What was measured:
Test in all cases: glycan array binding signal (z-score within array); higher = stronger binding
Conditions in all cases: glycan notation: IUPAC condensed, linker removed
[1] = target: Fuc(a1-2)Gal(b1-3)GalNAc(b1-3)Gal(a1-4)Gal(b1-4)Glc
In short: (§1)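 Negative Z-scores can be read as non-binding. The Z-score is calculated within each array and then averaged across arrays of one protein sequence at different concentrations or buffers and across linkers. Arrays, 3228 in all, were curated from the Consortium for Functional Glycomics database and kept only where the protein sequence was available.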

Fuc(a1-2)Gal(b1-4)GlcNAc = target: Fuc(a1-2)Gal(b1-4)GlcNAc
In short: as §1

[2] = target: Fuc(a1-3)[Gal(b1-4)]GlcNAc(b1-4)Gal(b1-4)[Fuc(a1-3)]GlcNAc(b1-4)Gal(b1-4)[Fuc(a1-3)]GlcNAc
In short: as §1

[3] = target: Fuc(a1-3)[GalNAc(b1-4)]GlcNAc
In short: as §1

[4] = target: Gal(b1-4)GlcNAc(b1-3)Gal(b1-4)Glc
In short: as §1

Gal3S(b1-4)GlcNAc6S = target: Gal3S(b1-4)GlcNAc6S
In short: as §1

Gal3S6S(b1-4)GlcNAc6S = target: Gal3S6S(b1-4)GlcNAc6S
In short: as §1

[5] = target: GalNAc(b1-3)Gal(a1-4)Gal(b1-4)GlcNAc
In short: as §1

GlcNAc(b1-3)GalNAc = target: GlcNAc(b1-3)GalNAc
In short: as §1

[6] = target: GlcNAc(b1-4)GlcNAc(b1-4)GlcNAc(b1-4)GlcNAc(b1-4)GlcNAc
In short: as §1

Kdn(a2-3)Gal(b1-4)GlcNAc = target: Kdn(a2-3)Gal(b1-4)GlcNAc
In short: as §1

[7] = target: Man(a1-3)[Man(a1-6)]Man(a1-6)[Man(a1-2)Man(a1-3)]Man(b1-4)GlcNAc(b1-4)GlcNAc
In short: as §1

[8] = target: Neu5Ac(a2-3)Gal(b1-4)GlcNAc6S
In short: as §1

[9] = target: Neu5Ac(a2-6)Gal(b1-4)GlcNAc6S
In short: as §1

[10] = target: Neu5Ac(a2-8)Neu5Ac(a2-8)Neu5Ac
In short: as §1

[11] = target: Neu5Ac(a2-8)Neu5Ac(a2-8)Neu5Ac(a2-3)Gal(b1-4)Glc
In short: as §1

[12] = target: Fuc(a1-2)Gal(b1-4)[Fuc(a1-3)]GlcNAc(b1-3)Gal(b1-4)[Fuc(a1-3)]GlcNAc(b1-3)Gal(b1-4)[Fuc(a1-3)]GlcNAc
In short: as §1

[13] = target: Fuc(a1-3)[Gal(b1-4)]GlcNAc
In short: as §1

Gal(a1-2)Gal = target: Gal(a1-2)Gal
In short: as §1

Gal(a1-3)Gal(b1-3)GlcNAc = target: Gal(a1-3)Gal(b1-3)GlcNAc
In short: as §1

Gal(a1-3)Gal(b1-4)Glc = target: Gal(a1-3)Gal(b1-4)Glc
In short: as §1

[14] = target: Gal(b1-3)[Neu5Ac(a2-6)]GalNAc
In short: as §1

[15] = target: GlcNAc(b1-3)Gal(b1-3)GalNAc
In short: as §1

[16] = target: GlcNAc(b1-4)GlcNAc(b1-4)GlcNAc
In short: as §1

[17] = target: GlcNAc(b1-6)Gal(b1-4)GlcNAc
In short: as §1

[18] = target: Man(a1-2)Man(a1-3)[Man(a1-2)Man(a1-6)]Man(a1-6)[Man(a1-2)Man(a1-2)Man(a1-3)]Man(b1-4)GlcNAc(b1-4)GlcNAc
In short: as §1

[19] = target: Man(a1-3)[Man(a1-6)]Man(a1-6)[Man(a1-3)]Man(b1-4)GlcNAc(b1-4)GlcNAc
In short: as §1

[20] = target: Neu5Ac(a2-3)Gal(b1-3)[Neu5Ac(a2-3)Gal(b1-4)]GlcNAc
In short: as §1

[21] = target: Neu5Ac(a2-3)Gal(b1-4)[Fuc(a1-3)]GlcNAc(b1-3)Gal
In short: as §1

[22] = target: Neu5Ac(a2-8)Neu5Ac(a2-3)[GalNAc(b1-4)]Gal(b1-4)Glc
In short: as §1

[23] = target: Neu5Ac(a2-8)Neu5Ac(a2-8)Neu5Ac(a2-3)[GalNAc(b1-4)]Gal(b1-4)Glc
In short: as §1

Binder | glycan array binding signal (z-score) [1] | glycan array binding signal (z-score) (Fuc(a1-2)Gal(b1-4)GlcNAc) | glycan array binding signal (z-score) [2] | glycan array binding signal (z-score) [3] | glycan array binding signal (z-score) [4] | glycan array binding signal (z-score) (Gal3S(b1-4)GlcNAc6S) | glycan array binding signal (z-score) (Gal3S6S(b1-4)GlcNAc6S) | glycan array binding signal (z-score) [5] | glycan array binding signal (z-score) (GlcNAc(b1-3)GalNAc) | glycan array binding signal (z-score) [6] | glycan array binding signal (z-score) (Kdn(a2-3)Gal(b1-4)GlcNAc) | glycan array binding signal (z-score) [7] | glycan array binding signal (z-score) [8] | glycan array binding signal (z-score) [9] | glycan array binding signal (z-score) [10] | glycan array binding signal (z-score) [11] | glycan array binding signal (z-score) [12] | glycan array binding signal (z-score) [13] | glycan array binding signal (z-score) (Gal(a1-2)Gal) | glycan array binding signal (z-score) (Gal(a1-3)Gal(b1-3)GlcNAc) | glycan array binding signal (z-score) (Gal(a1-3)Gal(b1-4)Glc) | glycan array binding signal (z-score) [14] | glycan array binding signal (z-score) [15] | glycan array binding signal (z-score) [16] | glycan array binding signal (z-score) [17] | glycan array binding signal (z-score) [18] | glycan array binding signal (z-score) [19] | glycan array binding signal (z-score) [20] | glycan array binding signal (z-score) [21] | glycan array binding signal (z-score) [22] | glycan array binding signal (z-score) [23]
B1 | 0.301 | -0.842 | 0.278 | -0.149 | 0.542 | 1.21 | 5.19 | 0.773 | 3.29 | -0.613 | 0.64 | 0.549 | -0.22 | 0.583 | 4.19 | 1.53 |  |  |  |  |  |  |  |  |  |  |  |  |  |  | 
B2 | -0.222 |  |  |  |  |  |  |  |  |  | 1.75 |  |  |  |  |  | 1.97 | -0.335 | -0.046 | -0.064 | 1.66 | -0.279 | -0.229 | 3.79 | -0.071 | 0.357 | -0.154 | -0.395 | -0.262 | 0.013 | -0.243
